# Experimental data reported in PubChem BioAssay (NCATS).
# Experiment: High-throughput drug toxicity screening in the BPDCN cell line Gen2.2 (AID 1224824)
# Settings: Gen2.2 BPDCN cells; at 45.8 µM (top of the series) unless noted
# Text: Blastic plasmacytoid dendritic cell neoplasm (BPDCN) is a rare, aggressive and largely incurable hematologic malignancy originating from plasmacytoid dendritic cells (pDCs). Although an initial response to chemotherapy is common, BPDCN prognosis is extremely poor and most patients relapse with drug-resistant disease leading to a median overall survival of ~1 year after diagnosis. To explore novel potential therapeutic strategies in BPDCN, we performed a high-throughput drug toxicity screening in BPDCN cell liens, using of a library of 1,912 small molecules, enriched for compounds that are either approved or in early stages of development for cancer therapy.
# A total of 500 exponentially growing Gen2.2 cells were seeded per well in 5 uL of media (RPMI + Glutamine, without phenol red plus10% FBS and 1X Pen/Strep) into 1536-well solid white high base tissue culture treated Greiner One Bio Plates (789173-F), using a multidrop combi dispenser and a small sterile cassette. Compounds and controls totaling 23nL per well (negative control DMSO and positive control 9.2 uM Bortezomib-final) were immediately added to the plates using a 1536 head pin tool from Kalypsys. The plates were then covered with stainless steel gasket lids from Kalypsys and incubated for 48 hours at 37C under 95% relative humidity with 5% CO2. After 48 hours, the plates were removed and allowed to reach room temperature before 3 uL of Cell Titer Glo reagent (Promega) were added using an Aurora Flying Reagent Dispenser Bioraptor. The plates were then spun at 1000 rpms to remove bubbles and incubated for 15 minutes at room temperature before reading on a ViewLux using a luminescent filter with a 10 second exposure. The relative luciferase units were used to calculated percent activity using DMSO as 100% and Bortezomib as 0%.
row,Compound,"cell viability, % of control (lower = more cytotoxic)"
1,COc1cc(C)c(Sc2cnc(NC(=O)c3ccc(CNC(C)C(C)C)cc3)s2)cc1C(=O)N1CCN(C(C)=O)CC1 (stereo not given),140%
2,Nc1nc(NCCNc2ncc(-n3ccnc3)c(-c3ccc(Cl)cc3Cl)n2)ccc1[N+](=O)[O-],9.17%
3,CN1CCN(c2ccc3nc(-c4c(N)c5c(F)cccc5[nH]c4=O)[nH]c3c2)CC1,9.8%
4,c1nc2nc(Nc3ccc(N4CCOCC4)cc3)nc(NC3CCCCC3)c2[nH]1,9.78%
5,COc1cc2c(Oc3ccc(-c4cnc(Nc5ccc(F)cc5)n(C)c4=O)cc3F)ccnc2cc1OCCCN1CCOCC1,5.93%
6,C=CC(=O)Nc1cccc(Oc2nc(Nc3ccc(N4CCN(C)CC4)cc3OC)ncc2Cl)c1,8%
7,O=C(Nc1cn[nH]c1-c1nc2ccc(CN3CCOCC3)cc2[nH]1)NC1CC1,4.46%
8,Cc1cc(Nc2ncnc3ccc(-c4ccc(CNCCS(C)(=O)=O)o4)cc23)ccc1Oc1ccn2ncnc2c1,3.66%
9,CNC(=O)CN1CCC(Oc2cc3c(Nc4cccc(Cl)c4F)ncnc3cc2OC)CC1,50.7%
10,CC(C)(C)OC(=O)Nc1ccc(-c2cc(C(=O)NCCCCCCC(=O)NO)no2)cc1,4.96%
11,Cc1ccc(CN2CCNCC2)cc1NC(=O)CNc1ccc(F)c(F)c1,124%
12,C1Cc2[nH]nc(-c3nn[nH]n3)c2C1,194%
13,NC1(Cc2ccc(Cl)cc2)CCN(c2ncnc3[nH]ccc23)CC1,12.2%
14,Cc1cc(Nc2cc(CN3CCOCC3)c3nc(C)c(Cc4ccc(Cl)cc4F)n3n2)n[nH]1,4.25%
15,C[C@@]12O[C@@H](C[C@]1(O)CO)n1c3ccccc3c3c4c(c5c6ccccc6n2c5c31)CNC4=O,9.33%
16,C[C@@H](Oc1cc(-c2cnn(C3CCNCC3)c2)cnc1N)c1c(Cl)ccc(F)c1Cl,13.2%
17,COC(=O)C[C@](O)(CCCC(C)(C)O)C(=O)O[C@@H]1C(OC)=C[C@]23CCCN2CCc2cc4c(cc2[C@H]13)OCO4,131%
18,OCCCNc1cc(-c2ccnc(Nc3cccc(Cl)c3)n2)ccn1,4.08%
19,Nc1ccccc1NC(=O)c1ccc(CNc2nccc(-c3cccnc3)n2)cc1,12.7%
20,CNC(=O)c1c(F)cccc1Nc1nc(Nc2cc3c(cc2OC)CCN3C(=O)CN(C)C)nc2[nH]ccc12,5.55%

row,Compound,"cell viability, % of control (lower = more cytotoxic)"
1,O=C(NCCCNc1nc(Nc2cccc(NC(=O)N3CCCC3)c2)ncc1I)c1cccs1,5.4%
2,O=C(Nc1cc(C(F)(F)F)cc(C(F)(F)F)c1)c1cc(Cl)ccc1O,7.43%
3,COc1cccc(Nc2c(C(N)=O)cnc3c(C)cc(S(=O)(=O)c4cccc(C(=O)N(C)C)c4)cc23)c1,216% [at 23.2 µM]
4,Cc1ccc(C(N)=O)cc1Nc1nccc(-c2cn(C(C)C)c3cnccc23)n1,4.31%
5,O=C(NC1CCNCC1)c1[nH]ncc1NC(=O)c1c(Cl)cccc1Cl,5.14%
6,COC(=O)Nc1nc2ccc(C(=O)c3ccc(F)cc3)cc2[nH]1,78.4%
7,COc1cc(C(=O)NS(=O)(=O)c2ccccc2C)ccc1Cc1cn(C)c2ccc(NC(=O)OC3CCCC3)cc12,13%
8,O=C1CCC[C@@H]2[C@H]3CCC[N+]4([O-])CCC[C@@H](CN12)[C@@H]34 (stereo not given in full),92.5%
9,Cn1c2ccccc2c2c3c(c4c5ccccc5n(CCC#N)c4c21)CNC3=O,12.7%
10,CC[C@@H]1C(=O)N(C)c2cnc(Nc3ccc(C(=O)NC4CCN(C)CC4)cc3OC)nc2N1C1CCCC1,4.74%
11,CNC(=O)c1ccc(N2C(=S)N(c3cnc(C#N)c(C(F)(F)F)c3)C(=O)C23CCC3)cc1F,7.43%
12,CCc1cc2c(cc1N1CCC(N3CCOCC3)CC1)C(C)(C)c1[nH]c3cc(C#N)ccc3c1C2=O,258%
13,COc1cc2c(cc1-c1c(C)noc1C)ncc1[nH]c(=O)n([C@H](C)c3ccccn3)c12,65.5%
14,COC(=O)Nc1ccc(-c2nc(N3CCOCC3)c3cnn(C4CCN(Cc5cccnc5)CC4)c3n2)cc1,4.27%
15,Cc1cc(CN2CCN(c3c(Br)cnc4nc(-c5ccc(N6CCN(C)CC6)cc5)[nH]c34)CC2)no1,3.72%
16,O=C(O)Cn1nnc(-c2cc(N3CCC(Oc4cc(F)ccc4Br)CC3)no2)n1,231%
17,Cn1c(=O)n(-c2ccc(C(C)(C)C#N)cc2)c2c3cc(-c4cnc5ccccc5c4)ccc3ncc21,8.42%
18,O=C(CCCCCCNC(=O)c1cnc(N(c2ccccc2)c2ccccc2)nc1)NO,5.14%
19,CCN(CC)CCNC(=O)c1ccc2nc(-c3ccccc3)c(-c3ccc(CN4CCC(n5c(=O)[nH]c6ccccc65)CC4)cc3)nc2c1,1.68%
20,Cc1cc(Nc2cc(N3CCN(C)CC3)nc(C=Cc3ccccc3)n2)n[nH]1,9.99% [at 92.2 µM]
